Screening data: PubChem BioAssay, Broad Institute
EWS-Fli block – EWS/Fli-driven NR0B1 reporter inhibitors, primary screen, A673 cells, NR0B1 luciferase, luminescence, MLPCN library. actives 0.67% (n = 350,000). inhibition, % at 12.6 µM. viability-normalised;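 active = mean inhibition of at least 50% after viability correction, with every replicate also passing that limit; inconclusive = mean reaches 50% but only one of two replicates passes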;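 also: firefly luciferase signal divided by Alamar Blue viability fluorescence both relative to DMSO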
PAX8 inh HTS – inhibitors of PAX8-driven TPO luciferase reporter, primary screen, RMG-I cells, single concentration. SteadyGlo, 24 h. inhibition, % at 12.6 µM. actives 1.2% (n = 360,000). AID 652154, 2013;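 active = mean replicate inhibition at least 60% with every replicate also reaching 60%; inconclusive = only one of the two criteria is met; inactive = mean below 60% and not all replicates reaching 60%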;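 also: luciferase light reporting Pax8 driven TPO promoter activity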
HIV Env fusion – inhibitors of HIV-1 Env-driven cell-cell fusion, primary screen, HeLa-JRFL effector, CEM21 target cells, luciferase. inhibition, % at 12.3 µM. actives 1.1% (n = 360,000);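 active = mean replicate inhibition score of at least 50 and every replicate individually at or above 50; inconclusive = only one of the two criteria met; inactive = mean below 50 and not all replicates reaching 50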
INS-1E GSIS act – GLuc luminescence reporter in INS-1E cells, primary screen for activators of glucose-dependent secretion of insulin. AID 743287, 2014. INS-1E GLuc reporter insulin secretion, 2-3 h. actives 0.61% (n = 370,000). activation, % at 16.6 µM;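 active = lowest replicate activation of at least 40%, so every replicate reaches that level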
C2C12 statin – suppressors of statin myotoxicity in C2C12 myotubes, primary screen, cell-based, single point, plate reader. C2C12 myotubes + simvastatin, ATP luminescence, 48 h; scaled: DMSO 0, geranylgeraniol control 100. rescue of ATP level, % at 7.49 µM. actives 0.78% (n = 330,000). AID 602340, 2012;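 active = mean ATP rescue above about 67%, or every replicate alone reaching that limit, limit read from the data, passing the limit was not always enough; inconclusive = no clear call, values can overlap the other calls; inactive = mean under the limit and some replicate under it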;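 also: myotubes were challenged with 10 µM simvastatin during compound exposure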
miR122 inh – miR-122 Renilla sensor signal increase in Huh7, primary screen, miR-122 inhibitor project, cell-based, single point, plate reader; Huh7 miR-122 Renilla luciferase sensor, 48 h; neutral wells = 0, positive control = 100; activation (reporter increase), % at 12.5 µM; actives 0.3% (n = 340,000); AID 602342, 2012;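 active = mean replicate activation score at least 90 and every replicate individually at or above 90; inconclusive = only one of the two criteria met; inactive = neither criterion met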;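 also: higher luciferase means less miR-122 activity so hits act as miR-122 inhibitors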
Of the large screens only hits and unclear results are named; the others gave an inactive call. Only some compounds are listed: those with a hit (about 3.1% of all), similar ones and a draw of the others.

Cc1nn(C2CCS(=O)(=O)C2)c2nc(C3CC3)cc(C(=O)Nc3cccc(C#N)c3)c12 (stereo not drawn)	PAX8 inh HTS 75
Cc1cc(C)nc(/N=C(\N)Nc2ccc(OCc3ccccc3)cc2)n1	none (no result: C2C12 statin, miR122 inh)
COc1ccccc1C#Cc1ccc2c(c1)O[C@H](CN(C)Cc1cccnc1)[C@H](C)CN([C@@H](C)CO)S2(=O)=O	PAX8 inh HTS 87 (no result: HIV Env fusion)
CO[C@@H]1CN(C)C(=O)c2cc(NS(=O)(=O)CC(F)(F)F)ccc2OC[C@H](C)N(CCC(F)(F)F)C[C@H]1C	none
O=C(N/N=C/c1c(F)cccc1Cl)C1CC1	none
CCOC(=O)c1c(NC(=O)Cc2cccs2)sc(C(=O)NC2CCCCC2)c1C	C2C12 statin 78 (no result: EWS-Fli block, PAX8 inh HTS, HIV Env fusion, INS-1E GSIS act)
O=C(O)C(Cc1ccccc1)N1C(=O)c2ccccc2C1=O (stereo not drawn)	none (no result: EWS-Fli block, INS-1E GSIS act)
Cc1cc(O)c(C(C)C)cc1C1(c2cc(C(C)C)c(O)cc2C)OC(=O)c2ccccc21	PAX8 inh HTS 89, HIV Env fusion 68
COc1ccc(CN(C)C[C@H]2Oc3ccc(NS(=O)(=O)c4ccccc4)cc3CC(=O)N([C@H](C)CO)C[C@H]2C)cc1	none (no result: PAX8 inh HTS)
COc1cccc(NC(=O)C[C@@H]2CC[C@H]3[C@H](COc4ccc(NC(C)=O)cc4C(=O)N3C)O2)c1	none
C[C@H](O)C#Cc1ccc2c(c1)O[C@H](CN(C)C(=O)Nc1ccccc1)[C@H](C)CN([C@@H](C)CO)S2(=O)=O	none
Nc1nn(S(=O)(=O)c2ccccc2)cc1-c1ccc([N+](=O)[O-])cc1	EWS-Fli block 83 (no result: C2C12 statin)
CC(=O)N1c2ccc(S(=O)(=O)NCCC(=O)NCCc3ccc(C)cc3)cc2CC1C (stereo not drawn)	C2C12 statin 109 (no result: EWS-Fli block)
Cc1cc(O)c(C(C)C)cc1N=Nc1ccccc1C(=O)O	miR122 inh 190
Cc1ccc(S(=O)(=O)N(C)C[C@H]2OCCCC[C@@H](C)Oc3ccc(NS(=O)(=O)c4ccc(Cl)cc4)cc3C(=O)N([C@@H](C)CO)C[C@H]2C)cc1	PAX8 inh HTS 73
O=C(NC1CCCC1)N1CC(=O)N2[C@H](CO)[C@@H](c3ccc(-c4cccc(F)c4)cc3)[C@H]2C1	none (no result: C2C12 statin, miR122 inh)
C[C@@H]1CCCCO[C@@H](CN(C)C(=O)Nc2ccc3c(c2)OCO3)[C@H](C)CN([C@@H](C)CO)C(=O)c2cc(NC(=O)c3ccccc3)ccc2O1	none (no result: C2C12 statin)
CC(C)CC#Cc1cnc2c(c1)C(=O)N([C@@H](C)CO)C[C@H](C)[C@@H](CN(C)Cc1cncnc1)O2	none (no result: PAX8 inh HTS)
CCCCCn1ccc(=O)c2c(C(F)(F)F)nccc21	HIV Env fusion 51 (no result: EWS-Fli block, INS-1E GSIS act)
O=C(Cn1c(COc2ccccc2)nc2ccccc21)Nc1cc(Cl)ccc1Cl	none (no result: INS-1E GSIS act, C2C12 statin, miR122 inh)
C[C@H]1CCCCO[C@H](CN(C)Cc2ccc(C(=O)O)cc2)[C@@H](C)CN([C@@H](C)CO)C(=O)c2cc(NC(=O)Nc3ccc(C(F)(F)F)cc3)ccc2O1	none (no result: C2C12 statin)
O=C(NCCc1ccccc1)c1ccc2c(c1)OCCO2	EWS-Fli block 90, HIV Env fusion 92 (no result: PAX8 inh HTS, INS-1E GSIS act)
COCC(=O)Nc1ccc2c(c1)[C@H]1C[C@H](CC(=O)NC3CCCCC3)O[C@@H](CO)[C@H]1O2	none
COc1ccc(S(=O)(=O)Nc2ccc3c(c2)C(=O)N([C@H](C)CO)C[C@H](C)[C@@H](CN(C)S(=O)(=O)c2ccc(C)cc2)OCCCC[C@H](C)O3)cc1	PAX8 inh HTS 78 (no result: C2C12 statin)
Cc1ccc(S(=O)(=O)Nc2cccc3c2O[C@H](CN(C)Cc2ccc(Cl)c(Cl)c2)[C@@H](C)CN([C@@H](C)CO)C3=O)cc1	none
CC(SCc1ccccc1)C(=O)N/N=C/c1ccc2c(c1)OCO2 (stereo not drawn)	none (no result: EWS-Fli block, PAX8 inh HTS, HIV Env fusion, INS-1E GSIS act)
C[C@H](CO)N1C[C@H](C)[C@@H](CN(C)C(=O)Nc2ccccc2)Oc2ccc(NC(=O)Nc3ccc(F)cc3)cc2CC1=O	none (no result: HIV Env fusion)
N#Cc1ccccc1/C=N/Nc1nc(-c2ccccc2)c2cc(Cl)ccc2n1	none (no result: EWS-Fli block, C2C12 statin)
CC(=O)N1c2ccc(S(=O)(=O)NCCC(=O)NCc3ccc(F)cc3)cc2CC1C (stereo not drawn)	C2C12 statin 87
Cc1cccn2c(=O)c3cc(C(=O)NCCN4CCOCC4)c(=N)n(Cc4ccc(F)cc4)c3nc12	PAX8 inh HTS 75 (no result: EWS-Fli block)
C[C@@H]1CN([C@H](C)CO)C(=O)Cc2cc(NC(=O)CCN3CCOCC3)ccc2O[C@H]1CN(C)Cc1ccc(Cl)c(Cl)c1	none (no result: HIV Env fusion)
O=C(C[C@H]1C[C@H]2c3cc(NC(=O)NC4CCCC4)ccc3O[C@H]2[C@@H](CO)O1)NCc1cccc(F)c1	none (no result: EWS-Fli block, PAX8 inh HTS, HIV Env fusion, C2C12 statin, miR122 inh)
CN(C)c1ccc(/C=C2\CCC/C(=C\c3ccccc3)C2=O)cc1	none (no result: INS-1E GSIS act, C2C12 statin)
CC(=O)N1[C@H](CO)[C@H](c2ccccc2)C12CN(S(=O)(=O)c1ccccc1)C2	none (no result: EWS-Fli block, PAX8 inh HTS, HIV Env fusion, C2C12 statin, miR122 inh)
CCCOC(=O)c1[nH]c2c(c1C)C(=O)CC(c1ccc(OC)c(OC)c1)C2 (stereo not drawn)	none (no result: HIV Env fusion, C2C12 statin, miR122 inh)
COc1cccc(NC(=O)CNC(=O)c2ccccc2)c1	none (no result: EWS-Fli block, PAX8 inh HTS, HIV Env fusion)
CC(=O)N(C)C[C@@H]1Oc2ccc(N)cc2C(=O)N(C)C[C@@H]1C	none (no result: EWS-Fli block, PAX8 inh HTS, HIV Env fusion, C2C12 statin, miR122 inh)
CC1(C(=O)NS(=O)(=O)c2ccc(Cl)s2)CCN1C(=O)C1(c2ccc(Cl)cc2)CCC1 (stereo not drawn)	INS-1E GSIS act 58.9
Cc1cc(Cl)c(S(=O)(=O)N2CCCCCC2)cc1OCC(=O)NC1CCCCC1	HIV Env fusion 51, miR122 inh inconclusive (no result: EWS-Fli block, INS-1E GSIS act)
CCOC(=O)Cn1c(=O)n(Cc2ccccc2)c(=O)c2cccnc21	INS-1E GSIS act 179
C[C@H]1CN([C@@H](C)CO)S(=O)(=O)c2ccc(C#Cc3ccccc3)cc2O[C@H]1CN(C)C(=O)C1CC1	none (no result: PAX8 inh HTS)
COC(=O)Cn1cc(C#N)c2ccccc21	INS-1E GSIS act 70 (no result: EWS-Fli block, PAX8 inh HTS, HIV Env fusion)
C[C@@H]1CCCCO[C@H](CN(C)C(=O)Nc2ccc(C(F)(F)F)cc2)[C@H](C)CN([C@@H](C)CO)C(=O)c2cc(NS(=O)(=O)c3ccc(Cl)cc3)ccc2O1	PAX8 inh HTS 89 (no result: C2C12 statin)
Cc1ccc(S(=O)(=O)N2C[C@@H]3[C@H]4CC[C@H](C4)[C@@H]3[C@@H](C)[C@@H]2c2cn(Cc3ccccc3)c3ncccc23)cc1	none (no result: miR122 inh)
FC(F)(F)c1nnc2c(Sc3ccccc3)nc3ccc(Cl)cc3n12	PAX8 inh HTS 113, HIV Env fusion inconclusive, miR122 inh 307 (no result: EWS-Fli block, INS-1E GSIS act)
COc1ccccc1CN1CC2(C1)[C@H](c1ccccc1)[C@H](CO)N2Cc1ccccc1	none (no result: PAX8 inh HTS, HIV Env fusion, C2C12 statin, miR122 inh)
COCC(=O)N1CC(=O)N2[C@H](C1)[C@H](c1ccc(Br)cc1)[C@@H]2CO	none (no result: HIV Env fusion, C2C12 statin, miR122 inh)
C[C@H]1CN([C@@H](C)CO)C(=O)c2cc(NS(=O)(=O)c3ccc(Cl)cc3)ccc2O[C@@H]1CN(C)Cc1ccc(C(=O)Nc2ccccc2N)cc1	none (no result: PAX8 inh HTS, HIV Env fusion)
Cc1ccc(S(=O)(=O)Nc2cccc3c2O[C@H](CN(C)Cc2ccc(Cl)c(Cl)c2)[C@H](C)CN([C@@H](C)CO)C3=O)cc1	none (no result: HIV Env fusion, C2C12 statin, miR122 inh)
